Measurements published in PubChem BioAssay AID651635 (National Center for Advancing Translational Sciences (NCATS), 2012).
The campaign covered roughly 400,000 compounds. About 1,900 (0.47%) were called active. A call without a number means that no potency is given here. Inconclusive results (about 14%) are left out. Calls come from the whole dose curve; as a rule, active = well fitted cell-killing curve with a large enough effect; inconclusive = small, poorly fitted or top-dose-only effect, or effect the other way; inactive = no such curve, though single readings can be large or run the other way. The sample as a whole holds a higher share of actives than the screen did.

Assay: Viability Counterscreen for Primary qHTS for Inhibitors of ATXN expression; note: nearly all actives have a fitted effect of over 40% in size
Settings: S2 cells (HEK-293 line with an ATXN2-luciferase reporter) viability, CellTiter-Fluor protease fluorescence, 24 h; series mostly up to 56.7 µM
Potency is the fitted concentration of half-maximal effect.

| Structure (SMILES) | Potency |
| --- | --- |
| CCN1CCN(C(=O)N[C@@H](C(=O)N[C@@H]2C(=O)N3[C@@H]2SC(C)(C)[C@H]3C(=O)O)c2ccccc2)C(=O)C1=O | inactive |
| N#Cc1ccc(Oc2cc(C(F)(F)F)nc(-c3ccccn3)n2)cc1 | inactive |
| CCOc1ccc(NC(=O)CSc2c3c(nc4ccccc24)CCCC3)cc1 | 25.1 µM (active) |
| COC(=O)c1ccccc1-c1cc(C)cc2c1OC(CNC(=O)C1CCOC1)C2 (stereo unspecified) | inactive |
| Cc1cc(Nc2cccc(C(F)(F)F)c2)nc2ccc(NC(=O)c3ccc(=O)[nH]c3)cc12 | inactive |
| COc1ccc(NC(=O)C2CCC(CNS(=O)(=O)c3csc(C(N)=O)c3)CC2)cc1OC (stereo unspecified) | inactive |
| O=C(NCCN1CCOCC1)c1cnn(-c2nccc(-c3cccs3)n2)c1C1CC1 | inactive |
| O=C(OCCN1CCOCC1)c1cccnc1Nc1cccc(C(F)(F)F)c1 | inactive |
| C=CCC[C@@H](Cc1ccc(F)cc1)C(=O)O[C@H](CNC(=O)[C@H](CC=C)CC(=O)N(CCO)Cc1ccccc1)c1ccccc1 | 25.1 µM (active) |
| c1ccc(C[C@H]2CNCCN2CCC23CC4CC(CC(C4)C2)C3)cc1 | 31.6 µM (active) |
| COc1ccc(CCCNC(=O)C2Cc3c(-c4cccc(C(N)=O)c4)ccnc3O2)cc1 (stereo unspecified) | inactive |
| COc1ccc(NC(=O)C(=O)NCc2ccco2)cc1 | inactive |
| O=C(c1cn(CC2CCCN(Cc3cc4ccccc4s3)C2)nn1)N1CCCC1 (stereo unspecified) | inactive |
| CC(C)Oc1ccc(CN2CCC2(C)C(=O)NCc2ccc(C(F)(F)F)cc2)cc1 (stereo unspecified) | inactive |
| CC(=O)Nc1ccc(C=CC(=O)c2ccc([N+](=O)[O-])cc2)cc1 | inactive |
| COc1ccc(-c2csc(C(O)c3cccc(Cl)c3)n2)cn1 (stereo unspecified) | inactive |
| COc1ccc(F)c(CN2CCC3(CCC(CNC(=O)c4ccn(C)n4)O3)CC2)c1 (stereo unspecified) | inactive |
| O[C@H]1C[C@H](c2ccc(Cl)cc2)N(Cc2cccs2)C[C@@H]1n1cc(C2CC2)nn1 | 22.4 µM (active) |
| CO/N=C(/C(=O)N[C@@H]1C(=O)N2C(C(=O)O)=C(Cn3nnc(C)n3)CS[C@H]12)c1csc(N)n1 | inactive |
| Oc1ccc(N=Nc2nccs2)c(O)c1 | 10 µM (active) |
| Cc1cnc(C)c(-c2cc(F)c3c(c2)CC(CNC(=O)c2cccc(Cn4cccn4)c2)O3)n1 (stereo unspecified) | inactive |

| Structure (SMILES) | Potency |
| --- | --- |
| O=S(=O)(c1ccc(F)cc1)N1CCN(Cc2ccccc2C(F)(F)F)CC1 | inactive |
| O=C(/C=C/Sc1ncn[nH]1)c1ccc(Cl)cc1 | 25.1 µM (active) |
| COc1cc(=O)n2c(c1C(=O)NC(C)c1ccco1)CCN(Cc1cc(C)cc(C)c1)CC2 (stereo unspecified) | inactive |
| CC(=O)NC(Cc1c[nH]c2ccccc12)C(=O)NCCc1ccccc1 (stereo unspecified) | inactive |
| CCCCCc1c(Cc2ccccc2)ncn1CCc1ccccc1OC | 22.4 µM (active) |
| O=c1ccc2c(-c3ccccc3S(=O)(=O)O)c3ccc(O)c(O)c3oc-2c1O | 10 µM (active) |
| CCCNC(=O)c1cc2c(c(-c3cccc(-c4ccc(C#N)cc4)c3)n1)[C@@H](CCO)N(C(=O)CC)C2 | inactive |
| CC(C)(CCl)C(=O)Nc1ccc(Sc2ccc(F)cc2)cc1 | inactive |
| COC(=O)c1ccc2nc(-c3ccc(OC)c(OC)c3)c(Cc3ccccc3)n2c1 | inactive |
| CC(=O)OC[C@H]1O[C@@H](O[C@H]2[C@H](O)[C@@H](OC(=O)c3ccccc3C(=O)O)[C@H](O)O[C@@H]2COC(C)=O)[C@H](O)[C@@H](OC(=O)c2ccccc2C(=O)O)[C@@H]1O | inactive |
| O=C(CCc1ccc(O)cc1)NN=Cc1cc(Br)ccc1O | inactive |
| CCCCOC(=O)/C(C#N)=C/c1ccc(-c2cccc(C(F)(F)F)c2)o1 | inactive |
| C#Cc1cc(N2CCN(C(=O)c3ccoc3)CC2)n2nc(-c3cccc(Cl)c3)cc2n1 | 15.8 µM (active) |
| COc1cc(C(=O)N2CCC(c3ccncc3)CC2)cc(OC)c1OC | inactive |
| O=c1[nH]nc(SCCS(=O)(=O)c2ccc(F)cc2)n1-c1ccccc1C(F)(F)F | 11.2 µM (active) |
| CCC1CN(CCNC(=O)c2cccnc2C)Cc2cc(OC)ccc2O1 (stereo unspecified) | inactive |
| COc1ccc(C(O)c2nc(-c3ccc(OC)nc3)cs2)cc1 (stereo unspecified) | inactive |
| CCOC(=O)[C@]12CCCC=C1N(Cc1ccc3c(c1)OCO3)C(=O)[C@H](CC(=O)NCc1cccs1)C2 | inactive |
| O=c1cc(O)c(-c2cccc(C(F)(F)F)c2)c(Cl)[nH]1 | inactive |
| COc1cc(Cn2c3ccc(NC(=O)CC(C)c4ccccc4)cc3c(=O)n2C)ccc1F (stereo unspecified) | inactive |
| CC1(C)OC[C@@H](COC(=O)CCc2ccc(OC[C@@H](O)CNCCNC(=O)N3CCOCC3)cc2)O1 | inactive |

| Structure (SMILES) | Potency |
| --- | --- |
| CN(C)CCN1CCN(c2cc(-c3cccc(Cl)c3)nc3ccnn23)CC1 | inactive |
| C=CCC[C@@H](Cc1ccc(F)cc1)C(=O)OC[C@H](Cc1c[nH]c2ccccc12)NC(=O)[C@@H](CC=C)CC(=O)N(CCO)Cc1ccccc1 | 5.62 µM (active) |
| COc1ccc2c(c1OC)C(=O)OC2Nc1nc(-c2ccccc2)cs1 (stereo unspecified) | 20 µM (active) |
| Cc1cccc(Cc2c(C)nc3nc(SCc4ccccc4Cl)nn3c2C)c1 | inactive |
| O=C(O)C(=Cc1ccc([N+](=O)[O-])cc1)CCc1ccccc1 | inactive |
| CCCCNC(=O)C1CCC(CNS(=O)(=O)c2ccc(NC(C)=O)cc2)CC1 (stereo unspecified) | inactive |
| O=C(CSc1n[nH]c(=O)n1-c1ccccc1)Nc1ccccc1C(F)(F)F | inactive |
| OC(c1ccc(F)cc1)c1ncc(-c2cccc(C(F)(F)F)c2)[nH]1 (stereo unspecified) | inactive |
| C[C@@H]1CCC[C@H](C)N1CCCC(O)(c1ccccc1)c1ccccn1 (stereo partly specified) | inactive |
| O=C(NC(=O)c1ccccc1)Nc1ccccc1O | inactive |
| CCc1nc2c(OCCOc3ccccc3)cccn2c1N(C=O)Cc1ccc(OC)cc1 | inactive |
| COC(=O)Cc1ccc(OCC(=O)Nc2ccc(OC(F)(F)F)cc2)cc1 | inactive |
| COc1ccc(CN2CCC3(CCC(CNC(=O)c4ccco4)O3)CC2)cc1OC (stereo unspecified) | inactive |
| CNc1cncc(-c2ccc(NS(C)(=O)=O)cc2)n1 | inactive |
| C=CC[C@@H](CC(=O)N[C@H](CO)Cc1ccccc1)C(=O)N[C@@H](COC(=O)[C@@H](CC=C)Cc1ccc(F)cc1)Cc1c[nH]c2ccccc12 | inactive |
| COc1ccccc1-c1ccc(C(=O)N(C)C(C)c2ccon2)c(N2CCN(c3ccccc3F)CC2)n1 (stereo unspecified) | inactive |
| C#Cc1ccc(NC(=O)C2(C)CCN2C(=O)Cc2ccc(-c3ccccc3)cc2)cc1 (stereo unspecified) | inactive |
| CN[C@H]1C[C@H]2c3cc(Oc4ccccc4C)ccc3CCN2C(=O)[C@H]1[C@H](C)O | inactive |
| O=C(OCC(O)CO)c1ccccc1Nc1ccnc2c(C(F)(F)F)cccc12 (stereo unspecified) | inactive |
